ATXN2 expr inh: Primary qHTS for Inhibitors of ATXN expression. HEK-293 ATXN2-luciferase reporter, luminescence, 24 h. Potency, µM (titrated, usually from 57 µM), without a hit: top-dose activity change, negative = inhibition, hits mostly inhibitors. actives 0.72% (n = 360,000); also: % is scaled to controls: 0 for no effect and ±100 for the full control effect; nearly all actives have a fitted effect of over 55% in size
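ATXN2-luciferase reporter cells (luciferase flanked by upstream and downstream ATXN2 gene portions) were treated 24 h at 37 °C with compounds at up to 57 uM. SteadyGlo luminescence gave expression; GF-AFC fluorescence gave viability.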
HepG2 viability: qHTS for Inhibitors of TGF-b: Cytotox Counterscreen. AID 588856, 2011. actives 0.76% (n = 410,000). Potency, µM (doses to about 46.1 µM), without a hit: at the highest dose activity change, negative = cytotoxicity, usual class: cytotoxic. HepG2 CAGA-GFP viability, ATP luminescence, 18 h
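CellTiter-Glo luminescence gave cytotoxicity after 18 hours at 37 degrees C. The cells were HepG2 CAGA-GFP in 1% FBS DMEM, stimulated with 500 pg/mL TGF-beta after compound addition. %Activity was normalised to no-cell wells (complete cell-killing) and DMSO (no toxicity), and curves were fitted and classified.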
TGFb SMAD3 inh: qHTS for Inhibitors of TGF-b. HepG2 CAGA-GFP TGF-b/SMAD3 reporter, GFP fluorescence, 18 h; TGF-beta stimulated, 500 pg/mL final. Potency, µM (highest dose often 46.1 µM), inactives show at the highest dose activity, negative = inhibition, hits mostly inhibitors. actives 1.2% (n = 410,000); also: % is scaled to controls: 0 for no effect and ±100 for the full control effect; nearly all actives have a fitted effect of over 65% in size
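HEPG2 CAGA-GFP cells (1000/well, DMEM with 1% FBS) were pre-incubated 2 h at 37 degrees C, given compound by pin tool, then stimulated with TGF-beta at 500 pg/mL final for 18 h before per-cell GFP fluorescence imaging.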
ATXN viability: Viability Counterscreen for Primary qHTS for Inhibitors of ATXN expression; S2 cells (HEK-293 line with an ATXN2-luciferase reporter) viability, CellTiter-Fluor protease fluorescence, 24 h; Potency, µM (doses to about 56.7 µM), usual class: cytotoxic; actives 0.49% (n = 400,000); AID 651635, 2014; also: nearly all actives have a fitted effect of over 40% in size
An asterisk follows results filed as active; i = inactive; ? = inconclusive; nt = no result shown. An excerpt weighted towards active compounds, which were near 2.3% of everything screened. Calls follow the shape of the dose curve; as a rule, active = well fitted curve in the direction sought with a large enough effect; inconclusive = small, poorly fitted or top-dose-only effect, or another doubt; inactive = no such curve, though single readings can be large; an effect the other way counts as inactive or inconclusive. Potency is read from the fitted curve at half-maximal effect.

SMILES	ATXN2 expr inh	HepG2 viability	TGFb SMAD3 inh	ATXN viability
CC(C)C[C@H](NC(=O)c1nc[nH]c1C(=O)NCC(=O)OC(C)(C)C)C(=O)OC(C)(C)C	0.0%	-14.5%	?	?
Cc1ccc(CNS(=O)(=O)c2ccc3[nH]c4c(c3c2)CCCC4)cc1	6.4%	-18.1%	?	i
Cc1ccccc1NC(=O)c1nc(S(C)(=O)=O)ncc1Cl	nt	-119.0%	15.8µM*	nt
N#CC(C#N)=NNc1ccc(S(=O)(=O)N2CCCCC2)cc1	-12.7%	-44.2%	7.94µM*	?
CC(O)(COc1ccccc1)c1ccc2c(c1)CN(Cc1ccccn1)CCO2 (stereo not drawn)	nt	nt	nt	i
O=C(NC1CCCCC1)C(CCc1ccccc1)N1CCc2ccccc2C1 (stereo not drawn)	12.8%	-12.4%	10µM*	i
CON=C(C(=O)N[C@@H]1C(=O)N2C(C(=O)O)=C(CSC(=O)c3ccco3)CS[C@H]12)c1csc(N)n1	2.2%	nt	nt	nt
C=C(C)c1nc(Oc2ccccc2)nc(Oc2ccccc2)n1	?	-93.3%	11.2µM*	nt
CN(C)c1cccc(-c2nnc(SCC(=O)NCc3ccco3)n2C)c1	nt	10.8%	-0.5%	nt
CSc1ccc(C2C(C#N)=C(N)Oc3cc4c(cc32)OCO4)cc1 (stereo not drawn)	-37.2%	-38.6%	12.6µM*	i
CCn1nc(C)c2c(-c3ccccc3)cc(=O)n(C(C)C(=O)NCCc3ccc(Cl)cc3)c21 (stereo not drawn)	?	-1.4%	0.5%	?
Cc1ccc(NC(=O)c2nc(S(=O)(=O)Cc3ccccc3)ncc2Cl)cc1	?	22.4µM*	?	?
O=C(N/N=C/c1c(O)n(Cc2ccccc2)c(=O)c2ccccc12)c1cccnc1	16.8µM*	-39.6%	0.0%	nt
COc1ccccc1NS(=O)(=O)c1cccc(NC(=O)Nc2cccc(Cl)c2)c1	0.0%	14.1µM*	?	nt
CN(c1ncccc1CNc1nc(Nc2ccc3c(c2)CC(=O)N3)ncc1C(F)(F)F)S(C)(=O)=O	4.32µM*	nt	nt	nt
Cc1ccc2c(c1)c(C)c(C)n2CC(O)Cn1nc(C)c(Br)c1C (stereo not drawn)	?	15.8µM*	?	?
COc1cc(=O)n2c(c1C(=O)NCc1ccco1)CCN(Cc1cccc(Cl)c1)CC2	nt	nt	nt	i
CCN1CCCC1CNC(=O)c1cnn(-c2nccc(-c3ccccc3F)n2)c1C (stereo not drawn)	nt	nt	nt	i
OC(c1ccccc1)(c1nc(/C=C/c2ccccc2)cs1)C(F)(F)F (stereo not drawn)	-35.8%	-113.9%	22.4µM*	i
COc1ccc(Br)cc1C1NC(c2ccc3c(c2)OCO3)=CC(c2cc(Cl)ccc2O)N1 (stereo not drawn)	nt	11.2µM*	?	nt
C[C@@H]1CC=C[C@H]2[C@H]1C(=O)N(Cc1ccccc1)[C@H]2c1ccc2ccccc2c1Br	?	12.6µM*	?	28.2µM*
CN(C)c1ccc(C=NC2CCc3ccccc32)cc1 (stereo not drawn)	nt	-6.7%	0.4%	nt
COc1ccc(C)cc1NS(=O)(=O)c1ccc(-c2cnc(C3CC3)o2)cc1	0.0%	-2.1%	3.55µM*	?
CC(C)c1ccc(-c2nnn(CCC(=O)O)n2)cc1	0.562µM*	-2.3%	0.0%	i
O=c1cc(N2CCCCC2)c(-c2ccccc2)nn1Cc1ccc(Cl)cc1	-33.9%	-3.1%	-8.2%	i
SMILES	ATXN2 expr inh	HepG2 viability	TGFb SMAD3 inh	ATXN viability
CCOC(=O)/C(=N\Nc1ccc(Cl)cc1)c1csc(Nc2ccccc2)n1	1.7%	11.2µM*	?	?
Cc1ccc2nc(-c3cccc(SC4CCCCC4)c3)c(NCc3ccccc3)n2c1	?	-34.0%	?	?
CCc1cc2c(=O)c(-c3cnn(-c4ccccc4)c3)coc2c(CN2CCOCC2)c1O	?	0.2%	?	i
COC[C@H](c1ccc(C(F)(F)F)cc1)N1CCN(C2(C)CCN(C(=O)c3c(C)ncnc3C)CC2)C[C@H]1C	nt	nt	nt	i
CN(C)c1ccc(C=C2c3ccccc3-c3ccccc32)cc1	nt	-7.6%	-2.6%	nt
CCOc1ccc2nc(NC(=O)c3ccoc3C)sc2c1	1.8%	1.78µM*	-15.4%	i
Cc1ccc(C(=O)c2coc3c2C(=O)C(=O)c2ccccc2-3)cc1	?	11.2µM*	?	nt
COCc1c(C(=O)N2CC3CCC2C3)cnn1-c1nccc(-c2ccccc2OC)n1 (stereo not drawn)	nt	nt	nt	i
OC1(c2cccnc2)CCN(Cc2ccc3c(c2)CN(Cc2cccc4nccnc24)CCO3)CC1	nt	nt	nt	i
O=C(O)[C@H]1O[C@H](Oc2cc3oc(-c4ccccc4)cc(=O)c3c(O)c2O)[C@H](O)[C@@H](O)[C@H]1O	-19.0%	nt	nt	nt
c1cnc2[nH]ccc2c1	nt	4.1%	-4.9%	nt
COc1cccc(-c2csc(N3CCN(C(=O)Nc4ccc(Cl)cc4)CC3)n2)c1	nt	-29.3%	?	?
Cc1ccccc1Cn1c(CN2CCC(C(=O)NCCN(C)C)CC2)cc2ccccc21	nt	10µM*	12.6µM*	nt
COc1ccc(CCNC(=O)CCCn2c(=O)c3ccccc3n(Cc3cccc(Cl)c3)c2=O)cc1OC	?	-37.2%	11.2µM*	nt
O=[N+]([O-])c1ccc2c(c1)C=CC2	nt	9.0%	-2.8%	nt
COC(=O)C1=C(C)N(Cc2ccccc2)C(=NCc2cccc(C(F)(F)F)c2)N[C@H]1c1cccc(C(F)(F)F)c1	28.2µM*	17.8µM*	10µM*	17.8µM*
Cc1cccnc1C(NC(=O)C1CCN(CCOc2ccc(F)cc2)CC1)c1ccc(Cl)cc1 (stereo not drawn)	0.0%	11.2µM*	?	?
C=CCOC(=O)C1=C(C)NC(=S)C(C#N)(CC=C)C1c1ccccc1Cl (stereo not drawn)	nt	-37.6%	11.2µM*	i
Oc1ccc(Cl)cc1C1C=C(c2ccc3c(c2)OCO3)NC(c2ccc(Br)cc2)N1 (stereo not drawn)	nt	-10.7%	-16.5%	nt
OC[C@]1(O)OC[C@@H](O)[C@H](O)[C@@H]1O	1.1%	nt	nt	i
Cc1cccc2c1-c1sc(C(=O)Nc3ccccc3N3CCN(C)CC3)cc1CO2	28.2µM*	15.8µM*	?	?
CCCCCCCCCCCCCC(=O)Nc1ccc(/C=C/c2ccnc3ccccc23)cc1	nt	-8.3%	4.2%	nt
Cc1cccc(C)c1NC(=O)c1nc(S(=O)(=O)Cc2ccccc2F)ncc1Cl	nt	-99.7%	?	nt
